# The campaign covered roughly 65,000 compounds. About 2,100 (3.2%) showed an effect of 50% or more. The median lay at about -52%. Only a selection was taken, and strong results are over-represented in it overall.
# Tested on: Plasmodium falciparum
# Experiment: Screen against P. falciparum Asexual Blood Stage (ABS), at 5uM
# Assay type: functional, Dd2
# Conditions: tested at 5 uM
row,SMILES,INHIBITION
1,Cc1ccccc1CN1CCC(NCC2CNc3ccnn3C2)CC1 (stereo unspecified),67.1%
2,Cc1nc(CN(C)CC2CCCN2c2cccnn2)oc1C (stereo unspecified),-18.6%
3,CC(C)CCN1CCCC12Cc1ccccc1CNC2=O (stereo unspecified),51.7%
4,CCC(NC(=O)c1ccco1)c1ccccc1OCC(=O)N1CCCC1 (stereo unspecified),-51.4%
5,CN(C)c1ncc(CNC(=O)Nc2ccccc2C(F)(F)F)n1C,-113%
6,CN(C)S(=O)(=O)N(C)C(c1cccc(F)c1)c1ccccn1 (stereo unspecified),-27.6%
7,Cc1nc(-c2c(C)noc2C)cc(C2CCN(CC(=O)N(C)C)CC2)n1,-74%
8,Cc1cccc(CN2CCC3(CC2)NC(=O)CC3c2ccccc2)n1 (stereo unspecified),-3.5%
9,CN(C)CC1(O)CCN(S(=O)(=O)c2ccc(F)cc2)C1 (stereo unspecified),36.6%
10,CC(=O)c1c(C)nn(CC(=O)Nc2ccc(Br)cc2)c1C,66.7%
11,CCS(=O)(=O)Nc1ccc2oc(C)c(C(=O)OC)c2c1,-54.7%
12,c1ccc(C2Cn3ccnc3CN2Cc2ncc[nH]2)cc1 (stereo unspecified),-116%
13,CC(C)N(C)CC(=O)NCc1ccccc1N1CCN(C)CC1,43.8%
14,CC(=O)Nc1nc(C(=O)NCCOc2ccc(C)cc2)cs1,-4.82%
15,CC1c2ncc(Cn3cccn3)n2CCN1Cc1ccccn1 (stereo unspecified),-88.5%
16,COc1ccc(COCC(O)CNC(=O)c2ccncc2)cc1 (stereo unspecified),-119%
17,Cc1nnc(NCC2(c3ccccc3)CCC2)c(C#N)c1C,-32.2%
18,NC(=O)C1CCN(c2nc3nccc(-c4ccccc4)c3c(=O)[nH]2)CC1,-99.6%
19,Cc1cnc(CNC2CCc3nc(C(C)C)nn3C2)cn1 (stereo unspecified),-20.3%
20,Cn1cc(NC(=O)N2CCC(c3ccccc3)CC2)ccc1=O,-187%
21,CC1CCN(C(=O)CN2CC(c3nc(C4CC4)no3)C2)CC1,-20.1%
22,Cc1cnn(C2CN(CC(O)c3ccccc3)C2)c1 (stereo unspecified),40.9%
23,CNS(=O)(=O)c1cccc(C(C)NCc2nccn2C(C)C)c1 (stereo unspecified),-9.39%
24,COCCN1CC[C@@H]2OC[C@H](C(=O)N(C)Cc3ccccn3)C[C@@H]2C1,11.1%
25,Cc1nc(CN2CCCC2Cn2cncn2)nc2ccccc12 (stereo unspecified),-14.5%
26,O[C@H]1CC[C@@H](Cc2cc(-c3ccc(F)cc3)on2)O[C@@H]1CNCC1CC1,63.5%

row,SMILES,INHIBITION
1,COc1ccccc1C1(CNc2nnc(C)c(C)c2C#N)CCCC1,58.4%
2,Cc1cc(N[C@H]2CN(CC(C)(C)N3CCOCC3)C[C@@H]2C2CC2)ncn1,48.9%
3,CC(C)Oc1ccc(CNC(=O)CC(F)(F)F)cc1F,-29.4%
4,N[C@@H]1c2ccccc2C2(CCN(c3cccc(C(F)(F)F)n3)CC2)[C@H]1O,-35.9%
5,CCN1CC(C(=O)NCCOc2ccc3c(c2)OCO3)CC1=O (stereo unspecified),-196%
6,CN1CCN(C(=O)c2nc3c(o2)CN(C(=O)c2cccnc2)C3)CC1,-0.0268%
7,CCn1ccc(-c2cc(NCCCOc3ccccc3C)nc(C)n2)n1,-2.89%
8,Cc1nccc(N[C@H]2CN(C(=O)CCN3CCCC3=O)C[C@@H]2C(C)C)n1,-132%
9,O=C(c1cc(=O)n(-c2ccccc2)[nH]1)N1CCCC(c2ccn[nH]2)C1 (stereo unspecified),-22.8%
10,COc1cc2c(cc1CNC(=O)C(C)n1ccnc1C(C)C)OCCO2 (stereo unspecified),11.4%
11,Cc1nn(CCO)c(C)c1CNC1CCC(C)(C)c2ccccc21 (stereo unspecified),69.2%
12,COCCC(=O)N1CCC2(COCc3cnc(N(C)C)nc32)C1 (stereo unspecified),-29%
13,Cn1c(=O)c2c(n3ncnc13)NC(=O)CC2c1ccc(F)cc1 (stereo unspecified),-53.6%
14,O=C(C1CC1)N1CCc2ccccc2C12CCNCC2,-55.8%
15,COc1cccc(COCC(=O)N2CCCC2Cn2cccn2)c1 (stereo unspecified),-10.1%
16,COCC1CC2(CCN(Cc3nccs3)CC2)CN1Cc1ccccn1 (stereo unspecified),1.23%
17,COc1cccc(CN2CCCCCC2c2sccc2C)c1O (stereo unspecified),-7.83%
18,CC(=O)N(Cc1ncc(C(C)C)o1)C1CCN(Cc2cc(C)no2)C1 (stereo unspecified),59%
19,NC(=O)c1cc(C2CCCN(CCOc3ccc(F)cc3)C2)n[nH]1 (stereo unspecified),52.4%
20,CCOc1ccc(N(C)Cc2nnc(C)o2)cc1,27.1%
21,CC(C)C(=O)N1CCC([C@@H]2C[C@H](C(F)F)n3ncnc3N2)CC1,12.2%
22,CCN(CC)CCn1cnc(-c2ccccc2)c1-c1ncc[nH]1,-46.8%
23,COc1cccc(CN2CCCCCC2c2cccc(F)c2)c1O (stereo unspecified),57.6%
24,CN1CCCN(c2nc3c(cnn3C(C)(C)C)c(=O)[nH]2)CC1,-12.6%
25,NCC(=O)N1CCCC1c1nccnc1Nc1ncccn1 (stereo unspecified),-91.6%
26,Cc1occc1C(=O)N1CC[C@H]2C[C@@H](c3nnc(C4CC4)o3)O[C@@H]2C1,-11.7%

row,SMILES,INHIBITION
1,Cc1ccccc1CN1CCN(C(=O)c2ccn(C(C)(C)C)c2)CC1,2.14%
2,CCc1nc(CC(=O)N2CCn3c(nnc3C(C)C)C2)cs1,-56.3%
3,CCS(=O)(=O)N[C@H]1CN(Cc2noc(COC)n2)C[C@@H]1C1CC1,-96.2%
4,CN1CCN(C(CNC(=O)CCn2cccn2)c2cccs2)CC1 (stereo unspecified),-29.5%
5,Cc1cc(C(F)(F)F)nc(CNC(=O)CCn2cccn2)n1,-223%
6,COc1ccc(C2CCCN2C(=O)NCCn2ccnc2)cc1OC (stereo unspecified),-189%
7,CCc1nc(C)c(C(=O)N2C[C@@H](C(=O)O)[C@H](C3CC3)C2)s1,-112%
8,Cc1cccc(CNC2CCCc3c2cnn3C)c1 (stereo unspecified),-37.4%
9,CC(C1CCN(Cc2cccc(OC(F)F)c2)CC1)N1CCOCC1 (stereo unspecified),68.3%
10,Cc1ccc2c(c1)C(NCc1nccn1Cc1ccccc1)CCCO2 (stereo unspecified),35.8%
11,O=c1cc(C2CCNCC2)nc(Cc2cccc(Cl)c2)[nH]1,-25.9%
12,CCc1cnc(N2CCc3cc(C(=O)NC)c(N(C)C)nc3CC2)nc1,-12.1%
13,CN(C)Cc1ccnc(C2CCCN2Cc2ccc3ncccc3c2)n1 (stereo unspecified),42%
14,CCn1ccnc1CN1CCCC1Cn1cc(C)cn1 (stereo unspecified),65.6%
15,c1cnn(CC2CN(Cc3csc(C4CCCCC4)n3)CCO2)c1 (stereo unspecified),-70%
16,O=C(Cc1ccsc1)N1CCCC(c2n[nH]c3ncccc23)C1 (stereo unspecified),-37.1%
17,COc1cccc(Cn2c(C3CCNCC3)cc3cccnc32)c1,66.1%
18,COCCn1ccnc1CN1CCc2[nH]cnc2C1c1ccccn1 (stereo unspecified),-11.9%
19,O=C1[C@H]2CN(c3ncccn3)C[C@H]2CN1CC1CC1,-51.9%
20,CCCn1ncc(CN2C[C@@H]3CCCN3C[C@@H]2Cc2ccccc2)c1C,63.8%
21,N[C@@H]1CCN(Cc2ccccc2CS(=O)(=O)c2ccccc2)C[C@H]1O,-23.3%
22,CCN(CC)CCNc1ncc(-c2cc(C)no2)c(-c2ccoc2C)n1,61.9%
23,COCCNC(=O)c1ccc2ccc(N(C)CC3CC3)n2c1,60.1%
24,O=C(Nc1cccnc1)NC1CCN(c2ccccc2OC(F)F)C1 (stereo unspecified),16%
25,CCOc1ccccc1CNC1CCCN(Cc2noc(C)n2)C1 (stereo unspecified),48.7%
26,CCOCCN1CCN(CCOCC(F)(F)F)CC1,-38.7%

row,SMILES,INHIBITION
1,Cc1noc(C)c1C(=O)NCC1CCCCN1Cc1ccccc1 (stereo unspecified),-3.72%
2,CN(C)c1cc(C(=O)N2CCCCC2Cn2cccn2)ccn1 (stereo unspecified),-202%
3,CNC(=O)c1cccc(CNC(C)c2ccc(F)cc2N(C)C)c1 (stereo unspecified),-107%
4,c1cc(-c2nc(C3CCN(Cc4ccsc4)CC3)no2)ccn1,-4.11%
5,Cc1cc(-c2cnc(NC3CCCC3)nc2-c2ccoc2C)on1,-65.8%
6,Cn1ccnc1CN1CCC(Cn2cc(-c3ccccc3)nn2)CC1,24.5%
7,Cc1cc(N(Cc2cccs2)C2CC2)n2nc(C(F)(F)F)nc2n1,67.3%
8,Cc1c(C)n(-c2ccccn2)c2nc3c(c(N)c12)CCCC3,21.3%
9,NC(CC1CCCC1)c1ccc(Oc2ccccc2)cc1 (stereo unspecified),79.9%
10,COc1cc(CNc2cc(-c3nncn3C)ccn2)cc(OC)c1OC,-52.4%
11,CC(C)c1nn(C)c(Cl)c1CNCc1cccnc1N(C)C,-8.45%
12,COCCC(=O)N1CC2(CCN(Cc3ccccc3Cl)CC2)C1,0.294%
13,Cn1cnc2c1CCN(CC(O)c1ccc3c(c1)OCCO3)C2 (stereo unspecified),-106%
14,COc1ccc(C2=Nn3c(CN)nnc3-c3ccccc3C2)cc1,64.8%
15,CCCN1CCC(CNC(=O)C2(c3ccccc3)CCC2)C1 (stereo unspecified),66.3%
16,CCNC(=O)c1cn2cc(-c3ccccc3Cl)n(CC3CC3)c(=O)c2n1,43.7%
17,COc1ccc(Cl)cc1CCNC(=O)N(C)CC1CCOC1 (stereo unspecified),-102%
18,CCSc1ncc(-c2cc(C3CC3)nc(N)c2C#N)cn1,4.79%
19,Cc1cc(-c2nccs2)nc(C2CCN(Cc3ccc(F)cc3)CC2)n1,62.9%
20,CCc1ccc(C2CC(=O)Nc3c2c(=O)[nH]n3C(C)C)cc1 (stereo unspecified),-113%
21,Cc1nc(COC[C@H]2CCC[C@@]23CN(C(C)C)CCO3)cs1,51.9%
22,CC(C)(NCc1ccc(C#N)cc1)c1ccc2c(c1)OCO2,-0.993%
23,Cn1cc(CN2CCCCC2c2ccc(-c3cccc(F)c3)nc2)cn1 (stereo unspecified),2.27%
